Reference: PubChem BioAssay (EPA / NIEHS)
Values joined by “and” are separate entries in the source; they are usually repeats but may differ in a detail not shown here. Equal entries are not always repeated. Active and inactive are the calls of the source. Rule for the calls: active = hit-call score of the fitted dose curve at least 0.9, where 1 is the maximum; inactive = score below 0.9.

Assay: CCTE_Shafer_MEA_acute_per_burst_spike_number_mean: CCTE's Neural Acute Assay for Average Number of Spikes Per Burst, Shafer Lab (AID 2284015);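 note: hits are decreases in mean spikes per burst versus baseline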
Experimental: CCTE_Shafer_MEA_acute assay is conducted using Axion Biosystems 48 well microelectrode array (MEA) plates and Maestro recording system. Each well of the MEA plate contains a grid of 16 microelectrodes embedded in the culture surface. Electrically active cells, such as neurons, can be cultured over the electrodes, and electrical activity in these cells can be recorded extracellularly. The spontaneous firing of neurons is captured from each electrode on a microsecond timescale providing both temporally and spatially precise data. […] The CCTE_Shafer_MEA_acute assay uses primary cultures of rat cortical neurons. As these cultures mature over time, neural networks develop functional activity and form cohesive networks in which electrical activity can be highly coordinated. Baseline 40-minute recordings are made on days post-plating 13 or 15, followed by a secondary 40-minute recording after chemical exposure.CCTE_Shafer_MEA_acute_per_burst_spike_number_mean is a component of the CCTE_Shafer_MEA_acute assay. It measures the average number of spikes (action potential firings) in a single-electrode burst (temporally-clustered group of spikes) during a recording in a microelectrode array (MEA) using Axion Biosystems Maestro 768 channel amplifier with the AxIS adaptive spike detector. The recordings before and after chemical treatment are used to calculate a percent change in the mean number of spikes per burst in each well.Data from the assay component CCTE_Shafer_MEA_acute_per_burst_spike_number_mean was analyzed into 1 assay endpoint. This assay endpoint, CCTE_Shafer_MEA_acute_per_burst_spike_number_mean, was analyzed in the negative analysis fitting direction relative to DMSO as the negative control and baseline of activity. Using a type of functional reporter, gain or loss-of-signal activity can be used to understand electrical activity.
Spontaneous activity in the cortical cultures was recorded using an Axion Biosystems Maestro 768 channel amplifier and Axion Integrated Studios (AxIS) v1.8 (or later) software. The amplifier recorded from all channels simultaneously (gain = 1200 x; sampling rate = 12.5 kHz/channel): raw signals were filtered with a Butterworth band-pass filter (300-5000 Hz), which filters out slower local field potentials leaving only fast potentials, i.e., "spikes", arising from extracellular currents associated with action potentials (Pine 2006; Wheeler and Nam 2011). On-line spike detection of filtered signals was conducted with the AxIS adaptive spike detector, using a threshold of 8x the root mean squared (rms) noise on each channel. Any electrodes with rms noise levels greater than 5 uV were grounded (e.g., no data were recorded). Once grounded, an electrode was grounded for the duration of the experiment. All recordings were conducted at 37 C. Wells were deemed usable if on the day of the exposure >/= 10 electrodes were active (defined as >/= 5 spikes/min). On DIV 13 or 15, a minimum of three wells from one cortical culture preparation were treated with each compound (0.03-40 uM). Prior to recording baseline activity, each mwMEA plate was placed in the Maestro at 37 C and allowed to sit for 20 min while firing rates stabilized. Baseline activity (40 min) was recorded before the addition of each compound. An additional 40 min of spontaneous activity was recorded in the presence of each compound. Changes in network parameters relative to baseline were assessed following compound treatment.
For Cc1cc(N=Nc2ccccc2C)ccc1N, the AC50 was 20 µM (active). In the case of COC(=O)Nc1nc2ccccc2[nH]1, the outcome is reported as “inactive”. In the case of CCN(CC)N=O, the outcome is reported as “inactive”. For Clc1ccc(C(c2ccc(Cl)cc2)C(Cl)(Cl)Cl)cc1, the outcome was “inactive”. With CCC(C)c1ccc(O)cc1 (stereo not given) the AC50 was 32 µM (active). In the case of c1ccc(NNc2ccccc2)cc1, the AC50 is reported as 20 µM (active). With O=C(Oc1ccc(Br)cc1)N1CCN2CCC1CC2 the outcome was “inactive”. For CC(C)COC(=O)c1ccccc1C(=O)OCC(C)C, the AC50 was 6.45 µM (active). For [Cl-].[Cl-].[Hg+2], the outcome was “inactive”. For C[N+](C)(C)CC1CO1 (stereo not given), the outcome was “inactive”. For CC(C)(O)c1cnn2c(-c3ccc(F)c(-c4c(F)cccc4C#N)c3)cnc2n1, the outcome was “inactive”. In the case of CCC[CH2][Sn]([Cl])([CH2]CCC)[CH2]CCC, the AC50 is reported as 198 nM (active) and 150 nM (active). In the case of ClC1=C(Cl)[C@]2(Cl)[C@H]3[C@H]([C@@H]4C=C[C@H]3C4)[C@@]1(Cl)C2(Cl)Cl, the outcome is reported as “inactive”. For CC(C)(C)C(O)(CCc1ccc(Cl)cc1)Cn1cncn1 (stereo not given), the outcome was “inactive”. With CC(C)(OOC(C)(C)c1ccccc1)c1ccccc1 the outcome was “inactive”. In the case of ClCCOCCCl, the outcome is reported as “inactive”. With O=Cc1ccco1 the outcome was “inactive”. With c1ccc(N=Nc2ccccc2)cc1 the outcome was “inactive”. For CCCCOC(=O)c1ccccc1C(=O)OCc1ccccc1, the AC50 was 5 µM (active). In the case of ClC1=C(Cl)C2(Cl)C3C(Cl)C=CC3C1(Cl)C2(Cl)Cl (stereo not given), the AC50 is reported as 4.15 µM (active). In the case of O=[N+]([O-])c1ccc(Oc2ccc(Cl)cc2Cl)cc1, the outcome is reported as “inactive”. With O=C(N[C@H](c1ccccc1)[C@@H]1CN2CCC1CC2)c1c(Cl)ccc(C(F)(F)F)c1Cl the outcome was “inactive”. For Cc1ccc(N)c(N)c1, the outcome was “inactive”. For Clc1ccc(C(c2ccc(Cl)cc2)C(Cl)Cl)cc1, the outcome was “inactive”. In the case of CCCCCOC(=O)c1ccccc1C(=O)OCCCCC, the AC50 is reported as 4.26 µM (active). With CCN(CC)CCO the outcome was “inactive”. In the case of N#CC(Br)Br, the outcome is reported as “inactive”. With O=P(OCCCl)(OCCCl)OCCCl the outcome was “inactive”. For CCCCCCCCn1sccc1=O, the outcome was “inactive”. In the case of O=[N+]([O-])C(Br)(CO)CO, the AC50 is reported as 20 µM (active).
